According to PubChem BioAssay AID1508622 (National Center for Advancing Translational Sciences (NCATS), 2021):
Activity calls are given as the source filed them. Calls come from the whole dose curve; as a rule, active = well fitted activation curve with a large enough effect; inconclusive = small, poorly fitted or top-dose-only effect; inactive = no such curve, though single readings can be large or run the other way.

assay: Confirmatory qHTS for Identification of Small Molecule Activators of Huntingtin-Antisense Promoter Activity; conditions: HEK293 HTT-AS promoter firefly luciferase reporter, 24 h; series mostly up to 57.5 µM; activity change, positive = activation: at the top concentration
Outline: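 HEK293 luciferase reporter cells, 2,500/well, cultured 24 h, then exposed to compounds at up to 57.5 uM final for 24 h at 37C. Firefly luciferase luminescence read; normalized to vehicle (0%) and zero RLU (-100%).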
Potency is the fitted concentration of half-maximal effect.

Activity change, positive = activation, inactive:
COc1cccc(NC(CNS(=O)(=O)c2ccc(Cl)cc2)c2ccccc2)c1 (centres undefined) -76.1%
COc1ccccc1C(=O)Nc1nc2n(n1)C(c1ccc(F)cc1)C=C(c1ccc(Cl)cc1)N2 (centres undefined) -13.7%
COc1ccc2sc(N(Cc3cccnc3)C(=O)c3cccs3)nc2c1 -46.8%
Cc1ccc(CN2CCCn3nc(C(=O)NCc4cc(C)ccc4C)cc3C2=O)cc1 -70%
CCN1C(=O)c2ccccc2Sc2ccc(NC(=O)Nc3ccccc3OC)cc21 -26.7%
COc1ccc(C(=O)NCC(c2cccnc2)N2CCN(c3ccc(F)cc3)CC2)cc1 (centres undefined) -41.1%
CN1C(=O)c2ccccc2Sc2ccc(NC(=O)NCc3ccc(Cl)cc3)cc21 -93.9%
CC1Cc2cc(S(=O)(=O)NCc3ccc(F)cc3)ccc2N1C(=O)C1CCC1 (centres undefined) -29.9%
COc1ccc(-c2nc3cc(NC(=O)Cc4ccc(Cl)cc4)ccc3o2)cc1OC -40.8%
COc1cccc(NC(=O)CN2CCCN(S(=O)(=O)c3ccc(Br)cc3)CC2)c1 -30.8%
CCOc1ccc(CCNC(=O)C(CC(C)C)N2Cc3ccccc3C2=O)cc1OCC (centres undefined) -50.7%
FC(F)(F)c1cccc(Nc2c3c(nc4ccc(Cl)cc24)CCC3)c1 -57.1%
CC(C)c1ccc(NC(=O)c2ccc(F)c(S(=O)(=O)N3CCc4ccccc4C3)c2)cc1 -28.5%
COc1ccc(CCNc2ncnc3onc(C)c23)c(OC)c1 -71.8%
COc1ccc(C2=CC(c3ccc(F)cc3)n3ncc(C(=O)Nc4ccc(C)cc4)c3N2)cc1 (centres undefined) -18.3%
COc1ccc(S(=O)(=O)N2CCC(C(=O)Nc3ccc(Oc4ccccc4)cc3)CC2)cc1OC -27.8%
COc1ccc(S(=O)(=O)N2CCC(c3nnnn3-c3ccccc3)CC2)cc1OC -44.4%
O=C(Cn1c(=O)oc2cc(S(=O)(=O)N3CCCCC3)ccc21)NCc1ccc(Cl)cc1 -0.668%
COc1ccc2nc(N3CCN(C(=O)CS(=O)(=O)c4ccc(C)cc4)CC3)sc2c1 -25.5%
COc1cccc(NC(=O)/C(C#N)=C\c2cn(Cc3ccc(C)cc3)c3ccccc23)c1 -35.9%
CCCCOc1ccc(CNC(=O)c2cc3n(n2)CCCN(Cc2ccc(C)cc2)C3=O)cc1 -89.4%
Cc1ccc(SCc2nc(-c3ccc(C(=O)NCc4ccccc4Cl)cc3)oc2C)cc1 -12.5%
CCc1nnc2n1N(C(C)=O)C(c1ccc(C(C)(C)C)cc1)=C(C(C)=O)S2 -94.1%
O=C(CCNS(=O)(=O)c1ccc2c(c1)CCN2C(=O)C1CC1)N1CCN(c2ccc(F)cc2)CC1 -24.2%
CCN(Cc1ccccc1)S(=O)(=O)c1ccc(N2CCCCS2(=O)=O)cc1 -36.8%
COc1cc(CN(C(=O)COc2ccc(Br)cc2)c2ccccn2)cc(OC)c1OC -54.6%
CCCC(O)c1nc2ccccc2n1CCCCOc1ccc(OC)cc1 (centres undefined) -43.5%
CCc1cccc(-n2nnc(S(=O)(=O)c3ccc(OC)cc3)c2C)c1 -47.9%
CCOc1ccccc1CNC(=O)c1ccc(NC(=O)N2CCSc3ncccc32)cc1 -51.6%
Cc1ccccc1Cn1c(=O)n(Cc2ccco2)c(=O)c2oc3ccccc3c21 -7.53%
CCOC(=O)c1cnc2ccc(OC)cc2c1Nc1ccc(OCc2ccccc2Cl)cc1 -79.2%
CCCc1cc(N2CCN(c3ccccc3)CC2)n2cnnc2n1 -84.6%
COc1ccc(-n2c(=O)[nH]c3cc(C(=O)NCCc4ccc(Cl)cc4)ccc3c2=O)cc1OC -46.8%
CCOC(=O)C1CCN(S(=O)(=O)c2ccc(N3CCCCS3(=O)=O)cc2)CC1 -35%
CCNc1nc2c(c(=O)n(C)c(=O)n2C)n1Cc1ccc(F)cc1 -94.7%

Potency, active:
CCc1ccc2c(c1)-c1ccccc1S(=O)(=O)N2CC(=O)N1CCCCC1 9.53 µM
Cc1cccc(CSc2cn(CC(=O)N3CCOCC3)c3ccccc23)c1 3.01 µM
CC(=O)Nc1ccc(S(=O)(=O)Nc2cc(-c3cn4ccccc4n3)ccc2C)cc1 10.7 µM
Cc1ccc(N2C(=O)C(CC(=O)Nc3ccccc3)N(CCC3=CCCCC3)C2=O)cc1 (centres undefined) 6.75 µM
